Reference: PubChem BioAssay AID493027 (The Scripps Research Institute Molecular Screening Center, 2011)
Where “and” joins values, the source holds several entries; their conditions need not be identical. Equal values may be shown once. Out of some 2,000 compounds screened, about 45 (2%) were called active. Only a selection was taken, and actives are over-represented in it overall. A number with no mark means an inactive call.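 The calls were made as follows: active = inhibition above the screen-wide mean inhibition plus 3 SD (cut at about 44% in these data); inactive = the rest.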

These compounds were tested against Perilipin-1 (Homo sapiens) + 1-acylglycerol-3-phosphate O-acyltransferase ABHD5 (Homo sapiens) (UniProt O60240+Q8WTS1) (assay: blockers of ABHD5 binding to perilipin-1 – cell lysate, split luciferase complementation, luminescence, NIH validation set, pilot screen (AID 493027;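 also: 0% = DMSO wells with the 100% control not disclosed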)). Conditions: split G. princeps luciferase complementation, 4 h, at 7.9 µM, hits give high values.
Chain of Perilipin-1 (Homo sapiens) + 1-acylglycerol-3-phosphate O-acyltransferase ABHD5 (Homo sapiens) (O60240 whole entry, looked up): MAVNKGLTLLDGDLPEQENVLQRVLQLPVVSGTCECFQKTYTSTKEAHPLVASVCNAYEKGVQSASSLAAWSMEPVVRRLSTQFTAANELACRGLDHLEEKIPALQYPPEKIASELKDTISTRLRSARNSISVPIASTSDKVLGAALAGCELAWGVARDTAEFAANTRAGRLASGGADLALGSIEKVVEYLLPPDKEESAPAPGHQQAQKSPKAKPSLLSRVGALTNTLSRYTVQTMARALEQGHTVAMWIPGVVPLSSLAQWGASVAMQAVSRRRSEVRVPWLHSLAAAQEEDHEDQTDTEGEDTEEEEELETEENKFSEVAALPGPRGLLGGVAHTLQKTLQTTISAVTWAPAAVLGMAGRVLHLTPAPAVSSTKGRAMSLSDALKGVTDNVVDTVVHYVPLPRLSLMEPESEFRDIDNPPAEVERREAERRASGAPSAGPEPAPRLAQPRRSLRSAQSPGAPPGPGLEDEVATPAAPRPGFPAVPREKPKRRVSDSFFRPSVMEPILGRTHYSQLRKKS
Chain of Perilipin-1 (Homo sapiens) + 1-acylglycerol-3-phosphate O-acyltransferase ABHD5 (Homo sapiens) (Q8WTS1 whole entry, looked up): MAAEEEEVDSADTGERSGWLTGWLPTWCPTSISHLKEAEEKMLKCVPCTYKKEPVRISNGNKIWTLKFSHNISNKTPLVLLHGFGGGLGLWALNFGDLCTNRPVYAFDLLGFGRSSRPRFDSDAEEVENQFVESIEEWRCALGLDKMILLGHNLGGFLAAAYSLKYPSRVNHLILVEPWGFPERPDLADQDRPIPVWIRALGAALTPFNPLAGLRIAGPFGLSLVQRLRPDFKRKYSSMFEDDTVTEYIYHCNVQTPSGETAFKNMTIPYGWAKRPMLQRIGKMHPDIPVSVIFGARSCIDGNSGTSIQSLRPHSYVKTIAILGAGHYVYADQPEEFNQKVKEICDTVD

Q: With `Cc1cc2c(C(C)C)c(O)c(O)c(C=O)c2c(O)c1-c1c(C)cc2c(C(C)C)c(O)c(O)c(C=O)c2c1O` as the compound, how does the inhibition read?
A: Its inhibition is 50.9% (active).

Q: With `C#CCN(C)C(C)Cc1ccccc1` (stereo not given) as the compound, how does the inhibition read?
A: The inhibition was -10.3%.

Q: For `COc1cc(/C=C2\C(=O)NC(=O)N(c3ccccc3)C2=O)c([N+](=O)[O-])cc1OC`, which inhibition is on record?
A: The inhibition was 58.1% (active).

Q: `CCn1c(O)c(C(=O)CC2NCCc3ccccc32)c(=O)n(CC)c1=S` (stereo not given) was tested. Which inhibition did it give?
A: Its inhibition is -1.08%.

Q: With `O=C1C(=O)c2ccccc2-c2ccccc21` as the compound, how does the inhibition read?
A: The inhibition was 29.2%.

Q: How did the inhibition turn out when `CCOC(=O)c1cncn1C(C)c1ccccc1` (stereo not given) was run?
A: Its inhibition is 1.91%.

Q: `O=C1C=Cc2ccccc2C1=O` was tested. Which inhibition did it give?
A: Its inhibition is 25.2%.

Q: With `C[N+]1(C)[C@@H]2CC(OC(=O)[C@H](CO)c3ccccc3)C[C@H]1[C@@H]1O[C@@H]12` (stereo not given in full) as the compound, how does the inhibition read?
A: The inhibition was -5.12% and 3.91%.

Q: Which inhibition does the source give for `CC[C@@H]1C(=O)OC[C@@H]1Cc1cncn1C` here?
A: Its inhibition is -9.03% and -8.34%.

Q: For `Cc1nc2ccccc2c(=O)n1-c1ccc(C(=O)O)cc1`, which inhibition is on record?
A: Its inhibition is 5.87%.

Q: For `[N-]=[N+]=CC(=O)OC[C@H](N)C(=O)O`, which inhibition is on record?
A: The inhibition was 0.75%.

Q: Which inhibition does the source give for `CC(C)C[C@H]1C(=O)N2CCCC2[C@]2(O)O[C@](NC(=O)[C@@H]3C=C4c5cccc6[nH]cc(c56)CC4N(C)C3)(C(C)C)C(=O)N12` (stereo not given in full) here?
A: Its inhibition is 22.5%.

Q: For `CCOc1ccc(N2C(=O)NC(=O)/C(=C\c3cc(OC)c(OC)cc3[N+](=O)[O-])C2=O)cc1`, which inhibition is on record?
A: The inhibition was 63.9% (active).

Q: Which inhibition does the source give for `Clc1ccc(C2NCCc3[nH]cnc32)cc1` (stereo not given) here?
A: The inhibition was 1.77%.

Q: With `O=c1c2ccccc2[se]n1-c1ccccc1` as the compound, how does the inhibition read?
A: Its inhibition is 90.3% (active).

Q: For `CC12CN3CC(C)(CN(C1)C3c1cccs1)C2=O` (stereo not given), which inhibition is on record?
A: The inhibition was -10.9%.

Q: For `O=C1CCCC2=C1C(c1cccnc1)Nc1ccccc1N2` (stereo not given), which inhibition is on record?
A: The inhibition was -3.96%.

Q: For `Cc1ccc(-n2c(C)cc(/C=C3/C(=O)NC(=O)N(C)C3=O)c2C)cc1`, which inhibition is on record?
A: Its inhibition is 38.2%.

Q: With `COP(=S)(OC)SCN1C(=O)c2ccccc2C1=O` as the compound, how does the inhibition read?
A: The inhibition was 83.3% (active).

Q: For `Cc1c2ccncc2c(C)c2c1[nH]c1ccccc12`, which inhibition is on record?
A: The inhibition was -2.7%.

Q: For `NNC(=O)c1ccc(Cl)cc1`, which inhibition is on record?
A: Its inhibition is 1.77%.

Q: For `CC(C)NC(C)C(=O)c1ccc2ccccc2c1` (stereo not given), which inhibition is on record?
A: Its inhibition is -0.73%.

Q: How did the inhibition turn out when `O=c1[nH]c(=S)n(-c2ccccc2)c(O)c1/C=N/N1CCCCC1c1cccnc1` (stereo not given) was run?
A: The inhibition was -7.25%.

Q: Which inhibition does the source give for `O=c1c2ccccc2nc(/C=C/c2ccc3c(c2)OCO3)n1-c1ccccc1` here?
A: Its inhibition is 1.81%.

Q: With `Cc1ccc(/C=C2/C(=O)NC(=O)N(C)C2=O)cc1` as the compound, how does the inhibition read?
A: Its inhibition is -3.1%.
